# From article PMC7862700, “An all-to-all approach to the identification of sequence-specific readers for epigenetic DNA modifications on cytosine”
# What was measured:
# Test in all cases: DAPPL (digital affinity profiling via proximity ligation, sequencing); 10 mM Tris-HCl pH 7.5, 50 mM NaCl, 1 mM DTT, 4% glycerol, room temperature, 30 min; GST-TFs on glutathione beads, 16-mer random dsDNA library, 0.1% formaldehyde crosslink after washing; high values mean tight binding
# FEV = target: T1, FEV (Homo sapiens, UniProt Q99581 1-238); conditions: protein: recombinant; tags: N-terminal GST; dsDNA, one strand shown
# T1 sequence: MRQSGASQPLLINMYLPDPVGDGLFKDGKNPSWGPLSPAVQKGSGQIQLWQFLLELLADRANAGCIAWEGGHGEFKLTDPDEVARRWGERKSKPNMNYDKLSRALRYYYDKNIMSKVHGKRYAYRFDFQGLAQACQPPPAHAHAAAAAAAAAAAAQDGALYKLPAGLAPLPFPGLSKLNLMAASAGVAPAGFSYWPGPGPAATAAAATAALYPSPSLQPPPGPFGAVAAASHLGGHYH
# Procedure, shortened: (§1)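 Sequencing on an Illumina NextSeq500 followed washing, crosslinking with 0.1% formaldehyde, proximity ligation (BsaI/T4 ligase, 1 h, 37 °C) and PCR amplification of pools that had been incubated for 30 min at room temperature with 200 nmole of a random double-stranded 16-mer DNA library in Tris/NaCl/DTT/glycerol buffer. Each pool held DNA-barcoded human transcription factors, expressed in yeast as GST fusions and captured on glutathione beads, plus a tag-only sample. Binding signal is a hexamer's read frequency for a factor divided by its frequency in the tag-only sample.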
# ETV5 = ETV5 (Homo sapiens, UniProt P41161 1-510); conditions: protein: recombinant; tags: N-terminal GST; dsDNA, one strand shown
# Sequence of ETV5 (P41161 whole entry): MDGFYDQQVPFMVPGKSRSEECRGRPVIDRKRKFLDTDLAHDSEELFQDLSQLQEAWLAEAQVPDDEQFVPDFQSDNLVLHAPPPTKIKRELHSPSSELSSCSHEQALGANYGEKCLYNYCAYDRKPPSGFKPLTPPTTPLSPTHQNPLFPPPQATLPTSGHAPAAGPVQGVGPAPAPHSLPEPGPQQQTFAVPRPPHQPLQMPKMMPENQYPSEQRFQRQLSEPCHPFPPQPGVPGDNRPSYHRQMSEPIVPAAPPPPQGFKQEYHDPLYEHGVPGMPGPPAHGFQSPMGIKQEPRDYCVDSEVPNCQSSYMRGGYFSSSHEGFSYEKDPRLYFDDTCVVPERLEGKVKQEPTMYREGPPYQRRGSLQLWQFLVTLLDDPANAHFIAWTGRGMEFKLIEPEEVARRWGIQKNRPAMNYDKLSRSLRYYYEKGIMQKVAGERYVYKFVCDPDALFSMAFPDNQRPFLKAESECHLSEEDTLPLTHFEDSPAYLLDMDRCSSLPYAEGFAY
# Procedure, shortened: as §1
# HSF1 = HSF1 (Homo sapiens, UniProt Q00613 1-529); conditions: protein: recombinant; tags: N-terminal GST; chain copies: 3; dsDNA, one strand shown
# Sequence of HSF1 (Q00613 whole entry): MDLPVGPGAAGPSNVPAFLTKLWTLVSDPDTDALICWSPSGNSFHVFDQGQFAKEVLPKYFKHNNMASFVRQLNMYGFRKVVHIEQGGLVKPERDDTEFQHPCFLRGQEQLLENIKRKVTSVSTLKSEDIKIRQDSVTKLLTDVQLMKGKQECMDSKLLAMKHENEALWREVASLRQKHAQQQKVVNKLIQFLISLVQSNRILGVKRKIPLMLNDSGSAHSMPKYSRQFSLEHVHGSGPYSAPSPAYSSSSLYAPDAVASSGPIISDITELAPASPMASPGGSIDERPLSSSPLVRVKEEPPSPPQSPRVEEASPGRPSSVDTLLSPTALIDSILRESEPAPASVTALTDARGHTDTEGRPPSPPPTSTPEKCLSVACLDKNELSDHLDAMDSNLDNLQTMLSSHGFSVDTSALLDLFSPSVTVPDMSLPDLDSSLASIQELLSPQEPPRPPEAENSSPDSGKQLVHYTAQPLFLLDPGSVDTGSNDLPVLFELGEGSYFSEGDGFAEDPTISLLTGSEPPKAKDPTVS
# Procedure, shortened: as §1
# SPIC = target: T2, SPIC (Homo sapiens, UniProt Q8N5J4 1-248); conditions: protein: recombinant; tags: N-terminal GST; dsDNA, one strand shown
# T2 sequence: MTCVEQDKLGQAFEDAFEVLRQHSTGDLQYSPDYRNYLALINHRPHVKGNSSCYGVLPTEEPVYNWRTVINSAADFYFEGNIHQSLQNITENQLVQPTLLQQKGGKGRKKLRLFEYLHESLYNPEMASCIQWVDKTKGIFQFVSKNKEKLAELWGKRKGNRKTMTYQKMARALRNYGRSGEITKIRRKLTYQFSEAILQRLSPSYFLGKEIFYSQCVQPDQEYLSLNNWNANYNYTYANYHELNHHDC
# Procedure, shortened: as §1
# ELF4 = ELF4 (Homo sapiens, UniProt Q99607 1-663); conditions: protein: recombinant; tags: N-terminal GST; dsDNA, one strand shown
# Sequence of ELF4 (Q99607 whole entry): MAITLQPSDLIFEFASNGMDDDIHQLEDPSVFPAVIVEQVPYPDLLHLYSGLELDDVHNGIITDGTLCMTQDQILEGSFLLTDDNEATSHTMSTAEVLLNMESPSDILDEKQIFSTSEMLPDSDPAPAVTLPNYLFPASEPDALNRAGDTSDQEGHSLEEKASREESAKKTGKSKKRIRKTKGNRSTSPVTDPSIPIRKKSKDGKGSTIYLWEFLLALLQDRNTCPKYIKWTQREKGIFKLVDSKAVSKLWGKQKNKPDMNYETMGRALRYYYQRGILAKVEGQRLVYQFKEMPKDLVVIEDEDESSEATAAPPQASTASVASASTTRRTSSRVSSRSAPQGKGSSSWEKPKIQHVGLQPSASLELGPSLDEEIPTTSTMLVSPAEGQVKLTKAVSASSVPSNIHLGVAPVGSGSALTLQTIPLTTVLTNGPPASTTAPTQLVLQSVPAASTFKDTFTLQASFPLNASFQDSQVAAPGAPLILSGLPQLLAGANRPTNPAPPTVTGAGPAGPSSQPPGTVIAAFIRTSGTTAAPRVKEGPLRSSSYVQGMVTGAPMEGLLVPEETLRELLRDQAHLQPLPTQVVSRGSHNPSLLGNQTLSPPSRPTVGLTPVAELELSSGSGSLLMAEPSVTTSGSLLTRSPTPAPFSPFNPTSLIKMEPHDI
# Procedure, shortened: as §1
# ELK4 = target: T3, ELK4 (Homo sapiens, UniProt P28324-2 1-405); conditions: protein: recombinant; tags: N-terminal GST; dsDNA, one strand shown
# T3 sequence: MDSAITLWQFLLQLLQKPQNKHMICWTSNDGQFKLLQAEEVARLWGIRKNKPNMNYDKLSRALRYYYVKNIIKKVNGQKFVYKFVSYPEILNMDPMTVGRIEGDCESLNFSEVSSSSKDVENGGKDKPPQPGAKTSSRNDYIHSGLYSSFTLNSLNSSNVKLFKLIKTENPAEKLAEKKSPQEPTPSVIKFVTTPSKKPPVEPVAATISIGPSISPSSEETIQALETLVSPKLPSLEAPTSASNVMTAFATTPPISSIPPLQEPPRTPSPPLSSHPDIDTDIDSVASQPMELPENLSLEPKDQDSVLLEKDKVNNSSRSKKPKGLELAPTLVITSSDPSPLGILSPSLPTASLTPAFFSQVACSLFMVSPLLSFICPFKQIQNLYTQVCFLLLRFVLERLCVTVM
# Procedure, shortened: as §1
# ETV2 = target: T4, ETV2 (Homo sapiens, UniProt O00321 1-342); conditions: protein: recombinant; tags: N-terminal GST; dsDNA, one strand shown
# T4 sequence: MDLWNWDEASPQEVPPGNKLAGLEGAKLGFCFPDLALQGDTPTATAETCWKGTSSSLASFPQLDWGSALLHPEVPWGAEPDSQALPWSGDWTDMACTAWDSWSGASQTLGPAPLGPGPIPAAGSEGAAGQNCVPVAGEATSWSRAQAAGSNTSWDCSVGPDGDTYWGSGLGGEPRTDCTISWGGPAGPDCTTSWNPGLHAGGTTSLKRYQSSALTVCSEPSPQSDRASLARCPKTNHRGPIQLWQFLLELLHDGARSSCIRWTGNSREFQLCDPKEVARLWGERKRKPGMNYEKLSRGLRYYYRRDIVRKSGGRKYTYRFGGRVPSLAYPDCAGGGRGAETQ
# Procedure, shortened: as §1
# ELF3 = target: T5, ELF3 (Homo sapiens, UniProt P78545 1-371); conditions: protein: recombinant; tags: N-terminal GST; dsDNA, one strand shown
# T5 sequence: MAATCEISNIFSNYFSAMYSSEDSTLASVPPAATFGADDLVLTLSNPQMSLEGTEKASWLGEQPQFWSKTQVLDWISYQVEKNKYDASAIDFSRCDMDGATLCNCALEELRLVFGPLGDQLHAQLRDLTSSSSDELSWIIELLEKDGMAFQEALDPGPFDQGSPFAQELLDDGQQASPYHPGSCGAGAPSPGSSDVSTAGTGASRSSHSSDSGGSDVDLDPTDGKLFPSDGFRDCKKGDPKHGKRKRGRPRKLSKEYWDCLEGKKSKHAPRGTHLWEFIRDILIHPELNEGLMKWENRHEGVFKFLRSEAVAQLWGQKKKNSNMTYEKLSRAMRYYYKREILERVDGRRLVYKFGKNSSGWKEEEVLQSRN
# Procedure, shortened: as §1
# CRX = CRX (Homo sapiens, UniProt O43186 1-299); conditions: protein: recombinant; tags: N-terminal GST; dsDNA, one strand shown
# Sequence of CRX (O43186 whole entry): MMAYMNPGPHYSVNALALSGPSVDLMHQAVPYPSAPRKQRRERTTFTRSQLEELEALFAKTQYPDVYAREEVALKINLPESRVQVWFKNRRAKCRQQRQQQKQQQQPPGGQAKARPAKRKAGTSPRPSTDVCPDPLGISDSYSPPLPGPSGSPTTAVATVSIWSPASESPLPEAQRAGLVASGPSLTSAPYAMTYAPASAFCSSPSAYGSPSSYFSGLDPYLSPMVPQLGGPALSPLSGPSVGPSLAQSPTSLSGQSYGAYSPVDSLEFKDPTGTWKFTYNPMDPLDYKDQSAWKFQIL
# Procedure, shortened: as §1
sequence,measurement,setting,value
CCTGCG,binding signal,FEV,"1.28 fold enrichment (6-mer frequency, TF over GST control)"
same,binding signal,ETV5,"1.27 fold enrichment (6-mer frequency, TF over GST control)"
same,binding signal,HSF1,"1.1 fold enrichment (6-mer frequency, TF over GST control)"
same,binding signal,SPIC,"1.12 fold enrichment (6-mer frequency, TF over GST control)"
same,binding signal,ELF4,"1.32 fold enrichment (6-mer frequency, TF over GST control)"
same,binding signal,ELK4,"1.37 fold enrichment (6-mer frequency, TF over GST control)"
same,binding signal,ETV2,"1.41 fold enrichment (6-mer frequency, TF over GST control)"
same,binding signal,ELF3,"1.23 fold enrichment (6-mer frequency, TF over GST control)"
same,binding signal,CRX,"1.05 fold enrichment (6-mer frequency, TF over GST control)"
